Sm TGR block: blocks Schistosoma mansoni thioredoxin glutathione reductase | Q962Y6 | purified TGR, DTNB reduction, TNB absorbance 405 nm | Potency, µM (top dose mostly 114 µM), without a hit: top-dose activity change, negative = inhibition, usual class: inhibitors | actives 3% (n = 360,000); active = well fitted inhibition curve with a large enough effect; inconclusive = small, poorly fitted or top-dose-only effect; inactive = no such curve, though single readings can be large or run the other way; also: potency is read from the fitted curve at half-maximal effect; % is scaled to controls: 0 for no effect and ±100 for the full control effect; nearly all actives have a fitted effect of over 60% in size
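TGR 20 nM + NADPH 100 uM (dispensed conc.), cpd preinc 15 min RT; start with NADPH (500 uM addition) then DTNB (15 mM addition). Kinetic TNB absorbance, 405 nm filter. Four-parameter Hill fit across titration.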
Shiga inhibitor: Shiga toxin inhibition; Vero cells, Shiga toxin protein synthesis inhibition reporter; inhibition, % at 38.7 µM; actives 9.2% (n = 290,000); AID 2315; in the data active = inhibition mostly above about 28%, no sharp cut-off; inactive = mostly below about 43%; also: 0% is about no effect
FMDV antiviral: blocks foot and mouth disease virus | Potency, µM (titrated, usually from 57.9 µM), for inactives: at the highest dose activity change, negative = inhibition, usual class: inhibitors | actives 1.2% (n = 410,000) | FMDV antiviral cell-based qHTS; calls by dose curve; tested in HEK293T cells; also: read-out not given here; potency is read from the fitted curve at half-maximal effect; % is scaled to controls: 0 for no effect and ±100 for the full control effect; nearly all actives have a fitted effect of over 45% in size
CHX counter: counter-screen hit for Shiga toxin inhibitors, cycloheximide | max response, % | cell reporter, cycloheximide protein synthesis inhibition counterscreen | actives 12% (n = 300,000) | AID 2314; in the data active = max response mostly above about 13%, no sharp cut-off; inactive = mostly below about 14%; also: read at 38.3 µM for the half of the compounds with a filed dose; 0% is about no effect
Active calls of the source: *; u = inconclusive; x = no result shown. An excerpt weighted towards active compounds, which were near 12% of everything screened.

SMILES | Sm TGR block | Shiga inhibitor | FMDV antiviral | CHX counter
CCOC(=O)c1cc(OC(=O)c2cccc(Cl)c2)n(-c2ccccc2)n1 | 15% | x | -10% | x
COc1ccc(NC(=O)C(C)n2nc(C)c3c(C)n(-c4ccccc4)nc3c2=O)cc1Cl (configuration not stated) | 2% | x | -31% | x
COc1ccc2oc3ccccc3c(=O)c2c1 | 6% | 14 | 63% | -3
COc1ccc(-c2c(C)nc(N)nc2-c2ccc(OC)cc2O)cc1 | 4% | 9 | -18% | 12
COc1ccc(CN(Cc2ccco2)C(=O)c2ccccc2F)cc1 | 1% | x | -10% | x
Cc1ccc(Cn2c(-c3ccccc3)nc3ccccc32)cc1 | 8% | x | -10% | x
O=C(O)c1ccccc1SC1CC(=O)N(c2ccccc2)C1=O (configuration not stated) | 14µM* | 3 | -10% | 9
Cc1cc(NC(=O)c2c(F)c(F)c(F)c(F)c2F)no1 | -2% | -14 | -27% | 1
Cc1nc(NC(=O)CN2CCC(O)(c3ccc(F)cc3)CC2)sc1C | -1% | 47* | 8% | 17*
COCC(=O)Nc1cc(C(=O)NC2Cc3ccccc3C2)cc2nc(-c3cccnc3)n(C)c12 | x | x | 4% | x
Cc1cc(/C(N)=N/OC(=O)c2ccc(Cl)cc2)no1 | 8% | 61* | 21% | 35*
COc1ccccc1N1CCN(S(=O)(=O)CCNC(=O)Cc2ccc(Cl)cc2)CC1 | 2% | x | u | x
COC(=O)c1sccc1S(=O)(=O)N(CC(=O)Nc1ccc(C)cc1)c1ccccc1 | 0% | x | -6% | x
CC(O)(COc1ccccc1)c1ccc2c(c1)CN(Cc1cccc3ncccc13)CCO2 (configuration not stated) | x | x | -24% | x
C/C(=N/Nc1ccc([N+](=O)[O-])cc1)c1c[nH]c2ccccc12 | -3% | 34* | 31% | 27*
CCOc1cc(/C=C2\CN(CC)C/C(=C\c3ccc(O)c(OCC)c3)C2=O)ccc1O | 40µM* | 3 | 10µM* | 24*
COc1ccccc1CNC(=O)CCCCn1c(=O)c2ccccc2n(CC(=O)Nc2c(C)cc(C)cc2C)c1=O | 4% | x | 11% | x
COc1ccc(NC(=S)N2CCc3ccccc3C2)cc1OC | -11% | 49* | 143% | 10
COc1ccc(Nc2nc(-c3sc(C)nc3C)cs2)c(OC)c1 | 8% | 13 | -16% | 8.8*
CCc1ccc(CN(C)C(=O)CC2C(=O)NCCN2Cc2ccoc2)cc1 (configuration not stated) | 18µM* | 4 | -10% | 2
C/C(=N/N1CCN(c2ccccn2)CC1)c1cccc([N+](=O)[O-])c1 | -15% | 22 | 0% | 15*
COc1ccc(NC(=O)CCn2cc(C)c3ccccc32)cc1 | 12% | 56* | 60% | 48*
Cc1nn2c(=O)c(NC(=O)c3ccc(F)cc3)cnc2s1 | -2% | 16 | -1% | -2
CC(=O)OCC(=O)Nc1ccc([N+](=O)[O-])cc1Cl | -2% | -3 | -8% | 9
O=C(N/N=C/c1ccc2c(c1)OCO2)C(O)c1ccccc1 (configuration not stated) | 2% | 54* | 69% | 59*
SMILES | Sm TGR block | Shiga inhibitor | FMDV antiviral | CHX counter
Cc1ccc(NC(=O)c2ccccc2Cl)c(Cl)c1 | -3% | 69* | 52% | 42*
NCCSC1CC(=O)N(Cc2ccc(F)cc2)C1=O (configuration not stated) | 7.9µM* | -1 | -6% | -2
O=c1c(-c2ccc(Cl)cc2)nc2cnc(N3CCOCC3)nc2n1C[C@H]1CCCO1 | x | x | -11% | x
CCOc1ccc(/C=C/c2nc(C#N)c(NCCc3ccccc3)o2)cc1 | 4% | x | 0% | x
CC(C)(C)c1csc(NC(=O)c2ccc3nccnc3c2)n1 | 0% | 80* | -27% | 63*
Cc1ccc(-c2cccc(NC(=O)C3C(C(=O)O)[C@@H]4C=C[C@H]3C4)c2)o1 (some centres not stated) | 20µM* | 33* | -6% | 18
CCOc1ccc(NC(=O)CSc2nnc3scc(-c4ccccc4)n23)cc1 | -3% | x | 13% | x
O=C(COC(=O)c1ccc2c(c1Cl)C(=O)c1ccccc1C2=O)NC1CC1 | -22% | 39* | -1% | 31*
C/C(=N\Nc1nc(C)cc(-c2ccccc2)n1)c1ccc(F)cc1 | 27% | 11 | -1% | 7
COc1cccc(NC(=O)Nc2cccc(C)n2)c1 | -2% | 92* | 26% | 53*
COc1ccc2c(c1)C(c1cccs1)=NNC(c1ccncc1)=N2 | 1% | -14 | -7% | -4
